The results in this text go back to PubChem BioAssay (EPA / NIEHS).

Structures are written as SMILES. Results filed as inconclusive are left out. Calls of active or inactive are those of the source. How the source made its calls: active means hit-call score of the fitted dose curve at least 0.9, where 1 is the maximum; inconclusive means response in the unintended direction; inactive means score below 0.9.

A short description of assay [1]: Tanguay_ZF_120hpf_YSE_legacy: (Legacy) Oregon State University Tanguay Lab 120 Hour Post-fertilization zebrafish Assay for Yolk Sac Edema (AID 2283634).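 On AC50: actives raise the incidence of yolk sac edema above the DMSO baseline.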 An outline of the steps: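 Dechorionate (pronase, 4 hpf) → place one 6 hpf embryo per well → static compound exposure, sealed and foil-covered, 28C, to 120 hpf → record yolk sac edema as present or absent. Final DMSO 0.64%.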

Assay [2] can be described thus: Tanguay_ZF_120hpf_AXIS_legacy: (Legacy) Oregon State University Tanguay Lab 120 Hour Post-fertilization zebrafish Assay for Body Axis Malformation (AID 2283635).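 On AC50: potency for an increased fraction of larvae scored with body axis malformation.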 Put shortly:
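Chorion is removed with pronase at 4 hpf, then single 6 hpf embryos are dosed (final DMSO 0.64%) and held statically at 28C in sealed, foil-covered plates. At 120 hpf body axis malformation is recorded as present or absent.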

Assay [3] in a line: Tanguay_ZF_120hpf_EYE_legacy: (Legacy) Oregon State University Tanguay Lab 120 Hour Post-fertilization zebrafish Assay for Eye Malformation (AID 2283636).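 Further: binary presence or absence of eye malformation scored by brightfield in 120 hpf larvae.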 Put shortly:
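Dechorionated Tropical 5D zebrafish embryos, one per well from 6 hpf, static exposure to 120 hpf at 28C, 0.64% DMSO. Eye malformation scored present/absent by brightfield; dead embryos not scored.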

The nature of assay [4]: Tanguay_ZF_120hpf_SNOU_legacy: (Legacy) Oregon State University Tanguay Lab 120 Hour Post-fertilization zebrafish Assay for Snout Malformation (AID 2283637). Put shortly: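 Dechorionated tropical 5D wild-type zebrafish embryos exposed statically from 6 to 120 hpf at 28C, one per well, in 0.64% DMSO. Snout malformation scored as present/absent by brightfield at 120 hpf; dead embryos not scored.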

Assay [5] can be described thus: Tanguay_ZF_120hpf_JAW_legacy: (Legacy) Oregon State University Tanguay Lab 120 Hour Post-fertilization zebrafish Assay for Jaw Malformation (AID 2283638).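 On AC50: active means more embryos with jaw malformation than DMSO controls.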 Put shortly: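 Steps: dechorionate 4 hpf embryos (pronase); plate 1/well at 6 hpf; add test chemical, 0.64% DMSO final; seal, cover, hold at 28C statically to 120 hpf; score jaw defect presence/absence microscopically. Dead embryos not scored.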

Assay [6] in a line: Tanguay_ZF_120hpf_OTIC_legacy: (Legacy) Oregon State University Tanguay Lab 120 Hour Post-fertilization zebrafish Assay for Otic Vesicle Malformation (AID 2283639). An outline of the steps: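 Otic vesicle malformation is read as a yes/no morphology call at 120 hpf. Exposure is static at 28C with 0.64% (vol/vol) DMSO; embryos that die are excluded from non-mortality endpoints.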

Assay [7] in a line: Tanguay_ZF_120hpf_PE_legacy: (Legacy) Oregon State University Tanguay Lab 120 Hour Post-fertilization zebrafish Assay for Pericardial Edema (AID 2283640).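 On AC50: potency for increased incidence of pericardial edema versus DMSO baseline.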 An outline of the steps: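 Embryos from wild-type 5D adults were staged, then dosed in 0.64% DMSO. They were kept sealed in the dark at 28C until 120 hpf. Pericardial edema was then recorded as present or absent.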
Assay [8] is described as follows: Tanguay_ZF_120hpf_BRAI_legacy: (Legacy) Oregon State University Tanguay Lab 120 Hour Post-fertilization zebrafish Assay for Brain Malformation (AID 2283641). An outline of the steps: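 Wild-type 5D larvae, static waterborne exposure to 120 hpf, 28C, 0.64% v/v DMSO. Brightfield scoring of brain defects, binary; dead embryos excluded. Positive ctrl 5uM trimethyltin chloride.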

Assay [9] is described as follows: Tanguay_ZF_120hpf_MORT_legacy: (Legacy) Oregon State University Tanguay Lab 120 Hour Post-fertilization zebrafish Assay for Mortality (AID 2283633). An outline of the steps: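 5D WT zebrafish, chorion removed 4 hpf; 1 embryo/well from 6 hpf; static exposure to 120 hpf, 28C, dark, sealed. Final DMSO 0.64%. Readout: binary mortality, brightfield, 24 + 120 hpf; DMSO as negative control.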

As for `Cc1nc(-c2ccccn2)ncc1C(=O)Nn1cc(C)c2cc(F)ccc21`, the call in assay [1], in assay [2], in assay [3], in assay [4], in assay [5] and in assay [6] was inactive. Moreover, the molecule was classed as inactive in assay [7] and in assay [8].

For the molecule `CNC(C)=O`, the molecule was called inactive in [9], in assay [2], in assay [4], in [5], in assay [7] and in [8].

In the case of `c1ccc2c(c1)-c1cccc3c1c-2cc1ccccc13`, the molecule was called inactive in [1], in [3], in assay [4], in assay [6] and in [8].

On to `CCCCCOC(C)=O`, for which the result in assay [1], in assay [2], in [3], in assay [4], in assay [5] and in [6] was inactive. For the same molecule, the call in assay [7] and in [8] was inactive.

In the case of `Cc1nccn1-c1ccc(Sc2cccc(C3(C(N)=O)CCOCC3)c2)cc1`, the outcome in assay [9], in assay [1], in [3], in assay [4], in assay [5] and in assay [6] was inactive. The result in [7] and in assay [8] was inactive.

On to `CCCOc1ccc(S(=O)(=O)N2CCN(CC)CC2)cc1-c1nc2c(CC)n(Cc3ccccn3)nc2c(=O)[nH]1`, for which the molecule was classed as inactive in assay [1], in [2], in assay [3], in assay [4], in [5] and in assay [6]. Besides, the call in assay [7] and in [8] was inactive.

Regarding `OCCNCCO`, the outcome in [1], in [2], in [3], in assay [4], in assay [5] and in assay [6] was inactive. In addition, the molecule was classed as inactive in assay [7] and in [8].

Broadly, the AC50 is the concentration giving half of the maximal activity seen. In the case of `CCCCCCCC1CCC(=O)O1` (configuration not stated), the AC50 is 25.9 µM (active) in [1], 31.9 µM (active) in [4] and 40.3 µM (active) in assay [5]. Moreover, the result in assay [2], in [3] and in assay [7] was inactive.

For the molecule `COS(C)(=O)=O`, the outcome in assay [9], in [1], in assay [2], in [3], in assay [4] and in [5] was inactive. Also, the molecule was called inactive in assay [6], in assay [7] and in assay [8].

In the case of `COCc1nnc(-c2ccc[n+]([O-])c2)n1-c1c(Cl)c(Cl)cc2[nH]c(=O)c(=O)[nH]c12`, the outcome in assay [1], in [3], in assay [4], in assay [5], in assay [6] and in assay [7] was inactive.

As for `NC(N)=O`, the molecule was classed as inactive in assay [9], in [1], in assay [2], in assay [4] and in [6].

In the case of `NC(=O)N1c2ccccc2C=Cc2ccccc21`, the molecule was classed as inactive in assay [1], in assay [2], in assay [3], in assay [4], in [5] and in [6]. The molecule was classed as inactive in assay [7] and in assay [8].

With `COc1cc2c(c(OC)c1OC)-c1ccc(OC)c(=O)cc1[C@@H](NC(C)=O)CC2`, the AC50 is 27.1 µM (active) in assay [1], 25 µM (active) in assay [6] and 26.2 µM (active) in assay [7]. The outcome in [2], in assay [3], in [4] and in [5] was inactive.

As to `NC(=O)N(O)[C@@H]1COc2cc(OCc3ccccc3)ccc21`, the molecule was called inactive in assay [9], in assay [1], in assay [3], in assay [4], in assay [5] and in [6]. For the same molecule, the result in assay [7] and in assay [8] was inactive.

Turning to `Cc1ccc(S(=O)(=O)NC(=O)NN2CCCCCC2)cc1`, the call in assay [9], in assay [2], in [3], in assay [5], in assay [6] and in assay [7] was inactive. In addition, the call in assay [8] was inactive.

Take `CCOc1ccc2[nH]cc(C(=O)NCc3ccccc3)c(=O)c2n1`: the outcome in assay [1], in assay [2], in assay [3], in assay [4], in assay [5] and in [6] was inactive. Besides, the molecule was called inactive in [7] and in assay [8].

For the molecule `CCCc1ccccc1`, the call in assay [1], in [2], in assay [3], in [4], in assay [5] and in assay [6] was inactive. Moreover, the molecule was classed as inactive in [7] and in assay [8].

On to `CCCCCCCCN(C)C`, for which the molecule was called inactive in [2], in [4], in assay [5], in [6] and in assay [8].

With `CCN(CC)C(=S)SSC(=S)N(CC)CC`, the molecule was classed as inactive in assay [9], in assay [6] and in assay [8]. Moreover, the AC50 in [1] was 0.425 µM (active); in assay [2], 0.36 µM (active); in [3], 1.4 µM (active); in assay [4], 1.4 µM (active); in assay [5], 1.24 µM (active); in [7], 1.22 µM (active).

As to `CC(C)C(=O)Nc1ccc([N+](=O)[O-])c(C(F)(F)F)c1`, the molecule was classed as inactive in [9], in assay [1], in [2], in [3], in [4] and in [5]. Besides, the result in [6], in assay [7] and in assay [8] was inactive.

As for `O=C(O)c1cccc(C(=O)O)c1`, the outcome in [1], in assay [2], in [3], in assay [4], in [5] and in assay [6] was inactive. In addition, in assay [7], the result was inactive.

On to `OCC(CO)(CO)CO`, for which the molecule was classed as inactive in assay [1], in assay [2], in assay [3], in assay [6], in [7] and in assay [8].

`CC1(C)C(=O)N(Cl)C(=O)N1Cl`: the molecule was classed as inactive in assay [9], in assay [1], in [2], in assay [4], in assay [5] and in [6]. The molecule was called inactive in [7] and in [8].

As to `Cn1cc[nH]c1=S`, the molecule was classed as inactive in [3], in [4], in assay [5], in assay [6], in assay [7] and in assay [8].

With `CC(C)CC(C)O` (configuration not stated), the molecule was classed as inactive in assay [1], in assay [2], in assay [3], in [4], in [5] and in assay [6]. Further, the molecule was classed as inactive in [7] and in assay [8].

As to `O=C(O)[C@H](O)[C@@H](O)C(=O)O`, the call in [1], in [2], in assay [4], in assay [5], in assay [6] and in [7] was inactive. The call in assay [8] was inactive.

As to `OCc1ccccc1`, the result in assay [1], in assay [2], in assay [3], in [4], in [5] and in [6] was inactive. The call in [7] and in assay [8] was inactive.

In the case of `OC[C@H]1O[C@@](CO)(O[C@H]2O[C@H](CO)[C@@H](O)[C@H](O)[C@H]2O)[C@@H](O)[C@@H]1O`, the outcome in assay [1], in assay [2], in assay [3], in assay [4], in assay [5] and in [6] was inactive. Also, the molecule was classed as inactive in assay [7] and in assay [8].

With `O=S(=O)(O)c1ccc(N=Nc2c(O)ccc3cc(S(=O)(=O)O)ccc23)cc1`, the result in [1], in assay [2], in [3], in assay [4], in assay [6] and in [7] was inactive. Further, the molecule was classed as inactive in assay [8].

For the molecule `CC[C@H](C)C(=O)O[C@H]1C[C@H](O)C=C2C=C[C@H](C)[C@H](CC[C@@H](O)C[C@@H](O)CC(=O)O)[C@H]21`, the molecule was classed as inactive in assay [1], in assay [2], in assay [3], in [4], in [5] and in assay [6]. Besides, the result in [7] and in [8] was inactive.

For `OC(CCl)CCl`, the call in assay [1], in [2], in assay [3], in assay [4], in assay [5] and in [6] was inactive. The molecule was called inactive in assay [7] and in assay [8].

`CC(C)c1nnc2ccc(-c3ocnc3-c3cc(F)ccc3F)cn12`: the outcome in assay [9], in assay [1], in assay [3], in [4], in assay [6] and in assay [7] was inactive. For the same molecule, the outcome in [8] was inactive.

`COc1cc(C(C)C)c2c(c1)S(=O)(=O)N(COc1cc(=O)n3cccc(OCCN4CCCCC4)c3n1)C2=O`: the call in assay [1], in [3], in assay [5] and in assay [8] was inactive. For the same molecule, the AC50 in assay [2] is 32.4 µM (active); in assay [4], 24.6 µM (active); in [6] it was 15.3 µM (active); in assay [7], 20 µM (active).

On to `CCCCCCOC(=O)CC(CC(=O)OCCCCCC)(OC(=O)CCC)C(=O)OCCCCCC`, for which the outcome in assay [1], in assay [2], in [3], in assay [5], in assay [6] and in assay [7] was inactive. Also, the result in assay [8] was inactive.

As for `O=C(NO)C1(NS(=O)(=O)c2ccc(Oc3ccc(F)cc3)cc2)CCOCC1`, the molecule was classed as inactive in [1], in [2], in [3], in assay [4], in [5] and in [6]. Also, the outcome in assay [7] and in assay [8] was inactive.

As for `CC(C)CCCCCCOC(=O)C1CCCCC1C(=O)OCCCCCCC(C)C` (configuration not stated), the call in assay [1], in assay [3], in assay [4], in [5], in assay [7] and in [8] was inactive.

As for `C[C@@H](Oc1ccc(CNC(=O)c2cccnc2Oc2ccc3c(c2)OCO3)c(F)c1)C(=O)O`, the molecule was classed as inactive in [9], in assay [1], in assay [2], in [3], in assay [4] and in assay [5]. In addition, the molecule was called inactive in assay [6], in [7] and in assay [8].
